From PubChem BioAssay (NCI)
The panel holds about 83,000 compounds, 20% with a hit somewhere; the sample as a whole holds those more often.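 96-well plates, one dose, 48 hours. Percent growth reported; active if below 10.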 Activity calls are given as the source filed them.

System: OVCAR-4 ovarian
Assay: NCI-60 one-dose screen, 48 h (100 = growth as untreated, 0 = no growth, -100 = all killed)
Conditions: 10 µM

SMILES | growth
COc1ccc(-c2cc(C(=O)N=Nc3c(O)[nH]c4ccc(Br)cc34)c3ccccc3n2)cc1 | 51% (inactive)
CC(=O)c1ccc(Nc2nc(SCCC(C)C)nc(-c3ccc(F)cc3)c2C#N)cc1 | -6.74% (active)
Clc1cccc(N/N=C/c2c[nH]c3ccccc23)n1 | 41.3% (inactive)
O=[N+]([O-])c1ccc(-c2nc(-c3ccccc3)c(-c3ccccc3)n2-c2ccc(S(=O)(=O)Nc3ncccn3)cc2)cc1 | 66.7% (inactive)
O=C(CSc1nnc(-c2ccc3nc(-c4ccc(Cl)cc4)[nH]c3c2)o1)Nc1ccc(Cl)cc1 | -46.7% (active)
CCOC(=O)c1c(CSc2ccccc2)n(C)c2cc(CN(C)C)c(O)c(CN(C)C)c12 | 36.5% (inactive)
N#Cc1c(NC(=O)c2cccc(C(F)(F)F)c2)sc2c1CCC(O)=C2 | 29.5% (inactive)
Cc1ccc(-c2nc(Nc3ccc(S(N)(=O)=O)cc3)c3ccccc3n2)cc1 | 61.7% (inactive)
Cc1ccc2nc(COc3ccc(C(=O)NNC(=S)NC(=O)c4ccccc4)cc3)[nH]c2c1 | 57.3% (inactive)
O=C(CNc1nc(-c2ccccc2)cs1)Nc1cccc([N+](=O)[O-])c1 | -45.7% (active)
CC(=O)Nc1ccc(-c2cn(-c3cccc(C(=O)Nc4cccc(OC(F)(F)F)c4)c3)nn2)cn1 | 102% (inactive)
OCCCNc1oc(-c2ccccc2)nc1[P+](c1ccccc1)(c1ccccc1)c1ccccc1 | 16.6% (inactive)
CC(C)Sc1nc(NC2CC2)c(C#N)c(-c2ccccc2)n1 | 27.6% (inactive)
OCCNc1oc(-c2ccccc2)nc1[P+](c1ccccc1)(c1ccccc1)c1ccccc1 | 10.2% (inactive)
C/C(=C\c1ccc(O)cc1O)c1ccc2ccc(O)cc2[o+]1 | 74.4% (inactive)
Cc1noc2c(Cc3ccc([N+](=O)[O-])cc3)nn(CC(=O)N/N=C/c3ccc(Cl)cc3)c(=O)c12 | 7.98% (active)
CCOC(=O)CNC(=O)CN(Cc1ccccc1)C(=O)[C@@]1(C)CCC[C@]2(C)[C@H]3CC4C(C(C)C)=C[C@]3(CC[C@H]21)[C@@H]1C(=O)CCC(=O)[C@H]41 | 49.4% (inactive)
O=C(CSc1nnc(-c2c[nH]c3ccccc23)n1-c1ccccc1)c1ccc(Cl)cc1 | 14.9% (inactive)
COc1ccc(-c2cc(C(=O)N=Nc3c(O)[nH]c4ccc(F)cc34)c3ccccc3n2)cc1 | 52% (inactive)

SMILES | growth
O=C1Nc2ccc(Cl)cc2/C1=C/c1ccc(OCc2ccccn2)cc1 | -1.81% (active)
Cc1noc2c(Cc3ccccc3)nn(CC(=O)N/N=C/c3ccc(Cl)cc3)c(=O)c12 | -59.5% (active)
COc1ccc2[nH]c(=O)c(CSc3cccc(N)c3)cc2c1 | 49.8% (inactive)
COc1ccc(C(=O)/C=C/c2cc(F)cc(C(F)(F)F)c2)cc1S(N)(=O)=O | -98% (active)
Nc1cc(-c2cccc(C(=O)NCc3ccc4c(c3)OCO4)c2)ccn1 | 90.1% (inactive)
Cc1ccc(/C(N)=N/c2sc(-c3ccccc3)nc2-c2ccccc2)cc1 | 72% (inactive)
CN(C(=O)c1ccc(C(C)(C)C)cc1)c1sc2c(c1C#N)CCC(=O)C2 | 1.97% (active)
O=C(NO)c1ccc(CNC(=O)[C@H]2Cc3c([nH]c4ccccc34)[C@H](c3ccccc3)N2)cc1 | 53.7% (inactive)
COc1ccc2cc([C@H](C)C(=O)NCc3ccccc3)ccc2c1 | 53.5% (inactive)
Cc1noc2c(Cc3ccccc3)nn(CC(=O)N/N=C/c3ccc(F)cc3)c(=O)c12 | 5.18% (active)
COc1cnc2c(c1)C(=O)c1c-2n(CCCNCCO)c(=O)c2cc(OC)c(OC)cc12 | 47.8% (inactive)
CN1CCc2c(sc3ncnc(N/N=C/c4cn(-c5ccccc5)nc4-c4ccc(Cl)cc4)c23)C1 | -9.33% (active)
N#Cc1c(NC(=O)c2ccc(C(F)(F)F)cc2C(F)(F)F)sc2c1CCC(=O)C2 | -40.8% (active)
O=C1N/C(=N\c2nccs2)S/C1=C\c1cccs1 | 30.9% (inactive)
CC(=O)c1ccc(Nc2nc(SC(C)C)nc(-c3ccccc3)c2C#N)cc1 | -19.1% (active)
O=C(CNc1nc(-c2ccccc2)cs1)Nc1ccc([N+](=O)[O-])cc1Cl | 45.4% (inactive)
O=C(NO)c1ccc(Cn2ccc3c(Nc4ccccc4)ncnc32)cc1 | 38.7% (inactive)
O=C(NO)c1ccc(CN2CCN(c3nc(-c4ccccc4)c4ccccc4n3)CC2)cc1 | 22.7% (inactive)

System: SK-OV-3 ovarian
Assay: as above
Conditions: 10 µM

SMILES | growth
COc1ccc(-c2cc(C(=O)N=Nc3c(O)[nH]c4ccc(Br)cc34)c3ccccc3n2)cc1 | 114% (inactive)
CC(=O)c1ccc(Nc2nc(SCCC(C)C)nc(-c3ccc(F)cc3)c2C#N)cc1 | 98.7% (inactive)
Clc1cccc(N/N=C/c2c[nH]c3ccccc23)n1 | 63.7% (inactive)
O=[N+]([O-])c1ccc(-c2nc(-c3ccccc3)c(-c3ccccc3)n2-c2ccc(S(=O)(=O)Nc3ncccn3)cc2)cc1 | 104% (inactive)
O=C(CSc1nnc(-c2ccc3nc(-c4ccc(Cl)cc4)[nH]c3c2)o1)Nc1ccc(Cl)cc1 | 21.6% (inactive)
CCOC(=O)c1c(CSc2ccccc2)n(C)c2cc(CN(C)C)c(O)c(CN(C)C)c12 | 87% (inactive)
N#Cc1c(NC(=O)c2cccc(C(F)(F)F)c2)sc2c1CCC(O)=C2 | 40.3% (inactive)
Cc1ccc(-c2nc(Nc3ccc(S(N)(=O)=O)cc3)c3ccccc3n2)cc1 | 114% (inactive)
Cc1ccc2nc(COc3ccc(C(=O)NNC(=S)NC(=O)c4ccccc4)cc3)[nH]c2c1 | 67.2% (inactive)
O=C(CNc1nc(-c2ccccc2)cs1)Nc1cccc([N+](=O)[O-])c1 | -22% (active)
CC(=O)Nc1ccc(-c2cn(-c3cccc(C(=O)Nc4cccc(OC(F)(F)F)c4)c3)nn2)cn1 | 93.9% (inactive)
OCCCNc1oc(-c2ccccc2)nc1[P+](c1ccccc1)(c1ccccc1)c1ccccc1 | -4.9% (active)
CC(C)Sc1nc(NC2CC2)c(C#N)c(-c2ccccc2)n1 | 88.8% (inactive)
OCCNc1oc(-c2ccccc2)nc1[P+](c1ccccc1)(c1ccccc1)c1ccccc1 | -3.42% (active)
C/C(=C\c1ccc(O)cc1O)c1ccc2ccc(O)cc2[o+]1 | 103% (inactive)
Cc1noc2c(Cc3ccc([N+](=O)[O-])cc3)nn(CC(=O)N/N=C/c3ccc(Cl)cc3)c(=O)c12 | 67.2% (inactive)
CCOC(=O)CNC(=O)CN(Cc1ccccc1)C(=O)[C@@]1(C)CCC[C@]2(C)[C@H]3CC4C(C(C)C)=C[C@]3(CC[C@H]21)[C@@H]1C(=O)CCC(=O)[C@H]41 | 96.6% (inactive)
O=C(CSc1nnc(-c2c[nH]c3ccccc23)n1-c1ccccc1)c1ccc(Cl)cc1 | 72.1% (inactive)
COc1ccc(-c2cc(C(=O)N=Nc3c(O)[nH]c4ccc(F)cc34)c3ccccc3n2)cc1 | 101% (inactive)

SMILES | growth
O=C1Nc2ccc(Cl)cc2/C1=C/c1ccc(OCc2ccccn2)cc1 | 89.2% (inactive)
Cc1noc2c(Cc3ccccc3)nn(CC(=O)N/N=C/c3ccc(Cl)cc3)c(=O)c12 | 33.9% (inactive)
COc1ccc2[nH]c(=O)c(CSc3cccc(N)c3)cc2c1 | 94.5% (inactive)
COc1ccc(C(=O)/C=C/c2cc(F)cc(C(F)(F)F)c2)cc1S(N)(=O)=O | 42.1% (inactive)
Nc1cc(-c2cccc(C(=O)NCc3ccc4c(c3)OCO4)c2)ccn1 | 107% (inactive)
Cc1ccc(/C(N)=N/c2sc(-c3ccccc3)nc2-c2ccccc2)cc1 | 87.1% (inactive)
CN(C(=O)c1ccc(C(C)(C)C)cc1)c1sc2c(c1C#N)CCC(=O)C2 | 101% (inactive)
O=C(NO)c1ccc(CNC(=O)[C@H]2Cc3c([nH]c4ccccc34)[C@H](c3ccccc3)N2)cc1 | -3.43% (active)
COc1ccc2cc([C@H](C)C(=O)NCc3ccccc3)ccc2c1 | 40.6% (inactive)
Cc1noc2c(Cc3ccccc3)nn(CC(=O)N/N=C/c3ccc(F)cc3)c(=O)c12 | 28.9% (inactive)
COc1cnc2c(c1)C(=O)c1c-2n(CCCNCCO)c(=O)c2cc(OC)c(OC)cc12 | 7.28% (active)
CN1CCc2c(sc3ncnc(N/N=C/c4cn(-c5ccccc5)nc4-c4ccc(Cl)cc4)c23)C1 | 64% (inactive)
N#Cc1c(NC(=O)c2ccc(C(F)(F)F)cc2C(F)(F)F)sc2c1CCC(=O)C2 | -22.2% (active)
O=C1N/C(=N\c2nccs2)S/C1=C\c1cccs1 | 39.3% (inactive)
CC(=O)c1ccc(Nc2nc(SC(C)C)nc(-c3ccccc3)c2C#N)cc1 | 36.2% (inactive)
O=C(CNc1nc(-c2ccccc2)cs1)Nc1ccc([N+](=O)[O-])cc1Cl | 35.8% (inactive)
O=C(NO)c1ccc(Cn2ccc3c(Nc4ccccc4)ncnc32)cc1 | -7.35% (active)
O=C(NO)c1ccc(CN2CCN(c3nc(-c4ccccc4)c4ccccc4n3)CC2)cc1 | -22.2% (active)
